# According to PMC4552634, “A New Set of Chemical Starting Points with Plasmodium falciparum Transmission-Blocking Potential for Antimalarial Drug Discovery” (PLoS ONE, 2015):
# Among all 13,000 compounds or so, about 3,200 (25%) showed an effect of 50% or more. The list shows a part of the results.
# System: P. falciparum stage V gametocytes
# Parameters: BacTiter-Glo ATP luminescence viability of purified stage V gametocytes in 384-well plates, per cent inhibition versus DMSO
# Conditions: 48 h, 5 µM; inhibitor
row,Structure (SMILES),% Inhibition [%]
1,Br.CC[C@H]1CN2CCc3cc(OC)c(OC)cc3[C@@H]2C[C@@H]1CC1=NCCc2c1[nH]c1ccc(OCc3ccccc3)cc21 [TCMDC-137627],69.01
2,CC(C)CNCc1cccc(-c2ccc(CN(C(=O)Nc3ccccc3)C3CCN(Cc4ccccc4)CC3)cc2)c1 [TCMDC-140597],96.79
3,Nc1cnc(C#Cc2cc3ncnc(N(CCN4CCOCC4)c4ccc(OCc5cccc(F)c5)c(Cl)c4)c3s2)cn1 [TCMDC-134752],42.15
4,O=C(Nc1ccc(-c2cccc(-c3nc4ccc(C(F)(F)F)cc4[nH]3)c2)cc1)c1ccncc1 [TCMDC-136964],-22.85
5,COc1ccc2c(c1)Sc1ccccc1C(N1CCN(CCO)CC1)C2 (stereo not drawn) [TCMDC-139028],-3.41
6,Nc1nc(N)c2c(ccn2Cc2cc3c(cc2Cl)OCO3)n1 [TCMDC-137328],-14.37
7,CCc1ccc(NC(=O)c2ccc(CN3CCCN(Cc4cccc(O)c4)CC3)cc2)cc1 [TCMDC-136439],-0.6993
8,COc1ccccc1CNC(=O)c1cc(C2CC2)nc2c1cnn2C(C)C [TCMDC-125250],49.1
9,COc1cc(NC(=O)c2sc(-c3ccc(Cl)cc3)cc2Cl)ccc1OCCN1CCCC1 [TCMDC-135556],-58.99
10,CCc1cn(CCCOC)c2ccc(C(=O)N[C@@H](Cc3ccccc3)[C@H](O)CNCc3cccc(C(F)(F)F)c3)cc12 [TCMDC-135241],4.563
11,O=C(Nc1cccc(CN2CCCN(Cc3ccsc3)CC2)c1)c1ccc(-c2ccccc2)cc1 [TCMDC-141840],82.52
12,FC(F)(F)c1ccc2[nH]c(-c3cccc(-c4ccc(CNCCN5CCNCC5)cc4)c3)nc2c1 [TCMDC-132872],109.9
13,C=C[C@]1(C)C[C@@H](OC(=O)c2n[nH]c3ccccc3c2=O)[C@]2(C)[C@H](C)CC[C@]3(CCC(=O)[C@H]32)[C@@H](C)[C@@H]1O [TCMDC-141325],0.6377
14,O=C(c1cccc(-c2noc(C(F)(F)F)n2)c1)N1CCN(c2ccncc2)CC1 [TCMDC-132423],9.188
15,FC(F)(F)c1cnc(Sc2nnc(-c3ccncc3)o2)c(Cl)c1 [TCMDC-123767],83.92
16,O=C(NC1CC1)c1cnc(N2CCN(Cc3c(F)cccc3Cl)CC2)c(Cl)c1 [TCMDC-134607],20.64
17,CC(C)NCc1ccc(-c2ccc(NC(=O)c3ccc(C#N)cc3)cc2)cc1 [TCMDC-132589],83.96
18,COCC(C)n1c(SC(C)C(=O)Nc2cc([N+](=O)[O-])ccc2Cl)nc2ccccc2c1=O (stereo not drawn) [TCMDC-123709],-35.25
19,NC(N)=Nc1nc(-c2ccc(N=C(N)N3CCC[C@H]3CN3CCCC3)cc2)cs1 [TCMDC-139612],25.87
20,CCCc1cc(OC)c(C[C@H]2c3cc(O)c(Cl)cc3CCN2C)cc1OC [TCMDC-137779],20.32
21,CC(C)CCN=C(N)c1ccc(OCCCCCOc2ccc(C(N)=NCCC(C)C)cc2)cc1 [TCMDC-137618],62.8
22,CC(=O)Nc1cc(C(=O)Nc2cccc(-c3cccc(-c4nc5ccc(C(F)(F)F)cc5[nH]4)c3)c2)ccc1C [TCMDC-137039],68.75
23,Cc1nc(Nc2ccncc2)cc(-c2ccncc2)n1 [TCMDC-124589],-12.99

row,Structure (SMILES),% Inhibition [%]
1,COc1cc(OC)c(NC(=O)COc2ccc(C)cc2)cc1Cl [TCMDC-123682],23.04
2,Cc1c(CNCCCNc2cc(=O)c3ccccc3[nH]2)sc(-c2ccco2)c1Br [TCMDC-141065],-27.75
3,COc1ccc(C(C(=O)NC2CCN(C[C@H](O)c3ccnc4ccc(OC)cc34)CC2)N2CCN(c3ccc(F)cc3)CC2)cc1 (stereo partly drawn) [TCMDC-140993],-29
4,Cc1cccc2[nH]c(-c3cccc(-c4ccc(NC(=O)c5cccc(C(N)=O)c5)cc4)c3)nc12 [TCMDC-132201],3.68
5,CCNC(=O)CCc1cccc(Br)c1 [TCMDC-137648],26.26
6,NC1=NCN(OCc2ccc(Cl)c(Cl)c2)C(N)=N1 [TCMDC-131661],6.901
7,O=C(NCCCCN1CCC(c2ccc(Br)cc2)CC1)c1ccc(NC(=O)c2ccc(Cl)cc2)cc1 [TCMDC-138347],1.75
8,Cc1cc(N[C@@H](Cc2ccccc2)C(=O)NCCOc2ccccc2)nc(NCC2CCCCC2)n1 [TCMDC-134933],-5.307
9,Cc1cccc2[nH]c(-c3cccc(-c4ccc(NC(=O)Cc5ccon5)cc4)c3)nc12 [TCMDC-136906],-38.48
10,COc1ccc(CN(C)Cc2cc(C(C)C)c(C)cc2O)cc1F [TCMDC-124597],-22.84
11,CCNc1cc(C(=O)N[C@@H](Cc2ccccc2)[C@H](O)CNCc2cccc(OC)c2)c(OC)c(N2CCCCS2(=O)=O)c1 [TCMDC-134673],-8.62
12,COc1cccc(C2=CC(C)(C)Oc3cc(OCCN(C)C)ccc32)c1 [TCMDC-131403],8.416
13,Cc1c(C)n(C2CCCC2)c2ncnc(OC3CCN(CC(=O)NC4CC4)CC3)c12 [TCMDC-133310],-5.87
14,Cc1ccc(-n2c(=O)c3cccnc3n2CC(=O)Nc2cccc(C)c2C)cc1 [TCMDC-125161],23.17
15,OCc1c(Cl)cc(Cl)cc1CNCCCNc1nc2ccccc2[nH]1 [TCMDC-140012],-23.66
16,Cc1occc1C(=O)Nc1nc(-c2ccccn2)nc2ccsc12 [TCMDC-135244],130.5
17,CN1CCN(Cc2cccc(-c3ccc4c(Nc5ccc(F)cc5Cl)ccnc4c3)c2)CC1 [TCMDC-138417],75.62
18,Clc1ccc(OCc2ccccc2)c(-c2nc(-c3nc4ccc(Cl)cc4[nH]3)cs2)c1 [TCMDC-136728],-8.781
19,Cc1cc(=O)c2cc(Oc3cccc(OC(F)(F)F)c3)ccc2[nH]1 [TCMDC-132124],-25.2
20,CCOc1ccc(C(C)NC(=O)c2ccc(OC)c(Br)c2)cc1OCC (stereo not shown) [TCMDC-124876],88.58
21,COc1cc2ncnc(Nc3ccc4nc(Cc5ccccc5)[nH]c4c3)c2cc1OC [TCMDC-137180],-12.69
22,COc1cccc(-c2csc(C(=O)NCC3CCN(Cc4ccc(C(C)(C)C)cc4)C3)c2)c1 (stereo not drawn) [TCMDC-134447],100.1
23,Oc1ccccc1CNCC(O)c1cc(C(F)(F)F)cc(C(F)(F)F)c1 (stereo not shown) [TCMDC-140304],-68.09

row,Structure (SMILES),% Inhibition [%]
1,CN(C)c1ccc(C=C2SC(=N)N(c3nccs3)C2=O)cc1 [TCMDC-125861],-21.41
2,O=c1[nH]c2c(cc1CNC1CCCCC1)c(-c1cccc(F)c1)nn2-c1ccccc1 [TCMDC-125867],39.49
3,O=C(/C=C/c1ccc(Cl)c(Cl)c1)NC1CCC(N2CCC(c3c[nH]c4ccc(O)cc34)CC2)CC1 (stereo not shown) [TCMDC-139812],98.54
4,COc1ccc(C2CC(=O)C3=C(C2)NC(C)=C(C(=O)OC2CCCC2)C3c2ccc(O)cc2)cc1OC (stereo not drawn) [TCMDC-125626],11.61
5,Cc1cc2cc(NC(=O)Nc3ccnc4ccccc34)ccc2n1C [TCMDC-139291],-17.26
6,Cc1ccc(NC(=O)N2CCCN(CCCCCNC(=O)/C=C/c3ccc(Cl)c(Cl)c3)CC2)cc1 [TCMDC-135744],-49.55
7,COc1cc2c(Nc3ccc(Br)cc3F)ncnc2cc1OCC1CCN(C)CC1 [TCMDC-123476],19.55
8,N=C(N)c1ccc(-c2cc3ccc(C(=N)N)cc3[nH]2)cc1 [TCMDC-123458],53.3
9,CCOC(=O)c1ccc(NC(=O)Nc2ccc(Cn3ncc(N4CCCNCC4)c(Cl)c3=O)cc2)cc1 [TCMDC-133330],-19
10,CNC(=O)c1ccccc1Nc1nc(Nc2cccc(CS(C)(=O)=O)c2)ncc1C [TCMDC-133809],64.95
11,Cc1ccc(CNC(=O)c2cc3c(=O)n4ccccc4nc3n(CCCN3CCOCC3)c2=N)cc1 [TCMDC-125409],26.53
12,O=[N+]([O-])c1cccc(CNCC2CCC(CNCc3cccc([N+](=O)[O-])c3)CC2)c1 (stereo not drawn) [TCMDC-141176],8.201
13,CC(=O)N1N=C(c2ccc(F)cc2)Sc2c1nc(C1CCCCC1)n2C(C)=O [TCMDC-125190],77.23
14,CC(C)CNCc1ccc(-c2cccc(-c3nc4ccccc4[nH]3)c2)cc1 [TCMDC-132547],59.79
15,O=C(N[C@H]1CCN(Cc2ccc(OCCCN3CCCCC3)cc2)C1)c1cc(Cl)cc(Cl)c1 [TCMDC-141774],21.94
16,CC1CN(Cc2cccc(F)c2)CCN1c1ccc(NC(=O)c2ccc(F)cc2)cc1 (stereo not shown) [TCMDC-135017],-0.6551
17,COc1ccccc1-c1cccc2c(NC(=O)Nc3ccc4nccc(N5CCN(C)CC5)c4c3)ccnc12 [TCMDC-139384],-27.38
18,COc1cc(OC)cc(-c2nnc(Sc3ccc(C#N)c([N+](=O)[O-])c3)n2C)c1 [TCMDC-135576],42.48
19,N#Cc1ccc2c(c1)CN(CCCCNC(=O)c1ccc(-c3ccccc3)cc1)CC2 [TCMDC-139091],8.247
20,O=C(Nc1cccc(-c2nn3ccccc3c2-c2ccnc(Nc3cccc(N4CCCC4=O)c3)n2)c1)c1cc(F)ccc1F [TCMDC-135850],10.23
21,COc1ccc(C(=O)C2CC2CN2CC=C(c3c(C)[nH]c4ccccc34)CC2)cc1 (stereo not shown) [TCMDC-136872],7.556
